According to PubChem BioAssay (NCATS):
Inconclusive results are not listed. Active and inactive are the calls of the source. Unless noted, calls come from the whole dose curve; as a rule, active = well fitted curve in the direction sought with a large enough effect; inconclusive = small, poorly fitted or top-dose-only effect, or another doubt; inactive = no such curve, though single readings can be large; an effect the other way counts as inactive or inconclusive.

Columns and labels:
[1] = biological target: Lysosomal acid glucosylceramidase (Homo sapiens) (UniProt P04062); assay: Glucocerebrosidase-p2 (AID 348; in the data active = potency below about 10 µM; note: potency is the fitted concentration of half-maximal effect); conditions: purified GBA, blue fluorogenic substrate, 40 min
Outline: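 Compounds titrated from 0.6 nM upwards against 0.2 nM enzyme in pH 5.9 citric acid/KH2PO4, taurocholate, tween-20; blue fluorogenic substrate 80 uM, 40 min room temperature, stopped and read Ex 365/Em 440 for AC50.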

[2] = AP1 Signaling Pathway (AID 357; active = well fitted curve in either direction with a large enough effect, not every such curve was filed as active;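 note: ME-180 reporter cells stimulated with EGF at its EC50 level; % is set by controls: 0 for no effect and ±100 for the full control effect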); conditions: ME-180 AP-1-bla reporter, EGF-induced, beta-lactamase ratio, 5 h; at 7.69 µM (top of the series) unless noted
Outline: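 AP-1-bla ME-180 cells, Opti-MEM + 0.5% dialyzed FBS, plated overnight 37 °C. Cpd titration + EC50 EGF, 5 h 37 °C. CCF4 2.5 h RT; ex 405, em 460/530 ratio → %activity, AC50.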

[3] = biological target: Cytochrome P450 1A2 (Homo sapiens) (UniProt P05177); assay: p450-cyp1a2 (AID 410; calls by dose curve; note: potency is the fitted concentration of half-maximal effect); conditions: recombinant CYP1A2, luciferin-ME demethylation, luminescence; series mostly up to 57 µM
Outline: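 20nM CYP1A2 with 100uM Luciferin-ME (at Km) in 100mM KPO4; compound preincubated 10 min, NADPH regeneration added, 60 min at room temperature. Luciferin quantified by luminescence after detection reagent; normalized to 57 uM furafylline.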

[4] = NFAT Signaling Pathway (AID 444; active = well fitted curve in either direction with a large enough effect, not every such curve was filed as active;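 note: carbachol stimulus at about its EC50 of 1 µM final; % is set by controls: 0 for no effect and ±100 for the full control effect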); conditions: Jurkat NFAT-bla M1, carbachol, beta-lactamase ratio, 5 h; at 7.69 µM (top of the series) unless noted
Outline: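 Jurkat cells with NFAT-driven β-lactamase reporter and co-expressed M1 receptor, stimulated with carbachol (final 1 uM, ~EC50), compound titration, 5 h at 37 °C. CCF4 loaded 1 h at RT; 460/530 nm ratio gave %activity and AC50.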

[5] = Stat Signaling Pathway (AID 446; active = well fitted curve in either direction with a large enough effect, not every such curve was filed as active;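 note: ME-180 cervical cancer cells given 40 pM IL-6 alongside compound; SIE-controlled beta-lactamase reporter measured as 460/530 nm FRET emission ratio; % is set by controls: 0 for no effect and ±100 for the full control effect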); conditions: ME-180 SIE beta-lactamase reporter, IL-6 stimulated, 5 h; at 7.69 µM (top of the series) unless noted
Outline: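 Screening format detects activators and inhibitors alike: ME-180 SIE-bla cells stimulated at 40 pM IL-6 for 5 hrs with compound, then dual-emission beta-lactamase read at 405 nm excitation.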

[6] = biological target: Glucocorticoid receptor (Homo sapiens) (UniProt P04150); assay: GR-GFP Redistribution (AID 450;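 active = compounds whose dose series gives a full or clear partial fitted curve of increased nuclear translocation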; note: potency is the fitted concentration of half-maximal effect); conditions: U2OS GR-GFP nuclear translocation, laser cytometry, 2 h
[7] = biological target: Glucocorticoid receptor (Homo sapiens) (UniProt P04150); assay: GR-EFC Redistribution (AID 451; calls by dose curve; note: potency is the fitted concentration of half-maximal effect); conditions: CHO-K1 GR-EFC translocation, beta-gal luminescence, 2 h
Outline: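 CHO-K1 cells expressing nuclear EA and GR-ED fragments of b-gal; compounds titrated up to 46 uM final, 2 h at 37 C. GR nuclear translocation read as complemented b-gal luminescence after 1 h RT detection.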

[8] = biological target: Mitogen-activated protein kinase 10 (Mus musculus) (UniProt Q61831); assay: JNK3 AlphaScreen Assay (AID 530; active = well fitted curve in either direction with a large enough effect, not every such curve was filed as active;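 note: kinase came from lysate of stimulated human HepG2 cells; signal reports phosphorylation of biotinylated GST-cJun 1-79 at Ser73 with 10 µM ATP; % is set by controls: 0 for no effect and ±100 for the full control effect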); conditions: JNK3 lysate, c-Jun phosphorylation; series mostly up to 57.1 µM
Outline: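 Pre-activated (IL-1β/TNFα) JNK3 in HepG2 lysates phosphorylates biotin-GST-cJun(1-79), 10 uM ATP; anti-phospho-cJun(Ser73) AlphaScreen read at room temperature, pH 7.6 Tris buffer. Compounds pre-incubated 15 min as titrations.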

[9] = biological target: 3',5'-cyclic-AMP phosphodiesterase 4B (Homo sapiens) (UniProt Q07343); assay: qHTS Assay for Inhibitors of PDE-IV (AID 607; active = well fitted activation curve with a large enough effect in the main read-out, with a control signal flat, not every such curve was filed as active; note: % of control where 0% means no effect); conditions: HEK293 ACTOne CNG channel cells, membrane potential fluorescence; series mostly up to 22.9 µM
Outline: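 The readout is membrane depolarisation from a cAMP-sensing CNG channel, detected with a potential dye at ex 535/em 590. Cells were HEK293-derived (endogenous PDE-IV) at 1000 cells/well, titrated up to 22.9 uM final.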

[10] = qHTS Assay for Lipid Storage Modulators (AID 1519; calls by dose curve); conditions: Drosophila S3 cells, BODIPY lipid droplet/cell ratio, laser cytometry, cells loaded with oleic acid; for activity change, negative = inhibition: at 57.5 µM (top of the series)
Outline: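 Cells seeded at 5,000 per well were treated with compounds over a concentration series and loaded with oleic acid (400 uM, as added). Lipid droplet fluorescence (488 nm excitation, 500-530 nm channel) was read by laser-scanning cytometry and normalized to 20 uM Triacsin C.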

[11] = biological target: Dual specificity protein kinase CLK4 (Homo sapiens) (UniProt Q9HAZ1); assay: qHTS Assay for Inhibitors of CDC-like Kinase 4 (Kinase-Glo Assay) (AID 1770); conditions: recombinant Clk4, Kinase-Glo ATP depletion luminescence; series mostly up to 66.7 µM; note: % is set by controls: 0 for no effect and ±100 for the full control effect; nearly all actives have a fitted effect of over 65% in size
Outline: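 25 nM Clk4 with 100 uM RS repeat peptide and 1 uM ATP (final) in Tris pH7.5, 10 mM MgCl2, 4.5 h at room temperature. Remaining ATP measured by Kinase-Glo luciferase luminescence.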

[12] = biological target: Dual specificity protein kinase CLK4 (Homo sapiens) (UniProt Q9HAZ1); assay: qHTS Assay for Inhibitors of CDC-like Kinase 4 (ADP-Glo Assay) (AID 1771); conditions: recombinant CLK4, ADP-Glo luminescence; series mostly up to 80 µM; note: % is set by controls: 0 for no effect and ±100 for the full control effect; nearly all actives have a fitted effect of over 70% in size
Outline: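 25 nM Clk4 with 100 uM RS repeat peptide and 1 uM ATP (final) in buffer with 2 mM MgCl2, 0.5 mM EGTA, 2.5 mM DTT, 0.01% Triton X-100; 1 h at room temperature; ADP-Glo luminescence for ADP formed.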

[13] = biological target: Dual specificity protein kinase CLK4 (Homo sapiens) (UniProt Q9HAZ1); assay: qHTS Assay for Inhibitors of CDC-like Kinase 4 (ADP-FP Assay) (AID 1795); conditions: Transcreener ADP fluorescence polarization; series mostly up to 50 µM;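 note: recombinant human CLK4 phosphorylating RS repeat peptide at 1 µM ATP; % is set by controls: 0 for no effect and ±100 for the full control effect; nearly all actives have a fitted effect of over 60% in size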
Outline: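 Recombinant Clk4 (6.25 nM) phosphorylated 100 uM RS repeat peptide with 1 uM ATP in 25 mM Tris pH 7.5, 10 mM MgCl2, 0.5 mM EGTA, 2.5 mM DTT, 0.01% Triton X-100 for 1 h. ADP was detected by Transcreener ADP2 competitive fluorescence polarization after 30 min at room temperature.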

[14] = biological target: Ubiquitin carboxyl-terminal hydrolase 1 (Homo sapiens) (UniProt O94782); assay: Inhibitors of USP1/UAF1: Pilot qHTS (AID 504865); conditions: purified USP1/UAF1, Ub-rhodamine cleavage fluorescence; series mostly up to 54.9 µM;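 note: rhodamine fluorescence freed from ubiquitin-rhodamine substrate followed over time; top concentration of the series differs between compounds; % is set by controls: 0 for no effect and ±100 for the full control effect; nearly all actives have a fitted effect of over 35% in size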
Outline: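 USP1/UAF1 complex at 1 nM preincubated 15 min at room temperature with compound, then Ub-Rho substrate added at 150 nM final. Fluorescence (480/540 nm) read kinetically in 50 mM HEPES pH 7.8, 0.5 mM EDTA, 1 mM TCEP, 0.1 mg/ml BSA, 0.01% Tween-20.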

[15] = Primary qHTS for small molecule stabilizers of the endoplasmic reticulum resident proteome: Secreted ER Calcium Modulated Protein (SERCaMP) assay (AID 1508630); conditions: SH-SY5Y GLuc-SERCaMP (Gaussia luciferase released on ER calcium loss) secretion, thapsigargin, luminescence; series mostly up to 38.4 µM; note: % is set by controls: 0 for no effect and ±100 for the full control effect
Outline: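 GLuc-SERCaMP-expressing SH-SY5Y cells, pretreated 16 h with compound, are challenged with thapsigargin to empty ER calcium stores; after 4 h, coelenterazine is added directly to the medium and luminescence is imaged.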

[16] = biological target: Cytochrome P450 3A4 (Homo sapiens) (UniProt P08684); assay: qHTS Assay for Activators of Cytochrome P450 3A4 (AID 885); conditions: recombinant CYP3A4, Luciferin-PPXE luminescence, 60 min; series mostly up to 57.1 µM; note: nearly all actives have a fitted effect of over 65% in size
Outline: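 Steps: enzyme/substrate mix dispensed; compound added, 10 min RT; NADPH regeneration solution added, 60 min RT; luciferin detection buffer stops reaction; 20 min later luminescence measured.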

[17] = measured here: cell count channel max response
[18] = measured here: lipid channel max response

Chain of Glucocorticoid receptor (Homo sapiens) (P04150 whole entry, looked up, the tested form may be a part): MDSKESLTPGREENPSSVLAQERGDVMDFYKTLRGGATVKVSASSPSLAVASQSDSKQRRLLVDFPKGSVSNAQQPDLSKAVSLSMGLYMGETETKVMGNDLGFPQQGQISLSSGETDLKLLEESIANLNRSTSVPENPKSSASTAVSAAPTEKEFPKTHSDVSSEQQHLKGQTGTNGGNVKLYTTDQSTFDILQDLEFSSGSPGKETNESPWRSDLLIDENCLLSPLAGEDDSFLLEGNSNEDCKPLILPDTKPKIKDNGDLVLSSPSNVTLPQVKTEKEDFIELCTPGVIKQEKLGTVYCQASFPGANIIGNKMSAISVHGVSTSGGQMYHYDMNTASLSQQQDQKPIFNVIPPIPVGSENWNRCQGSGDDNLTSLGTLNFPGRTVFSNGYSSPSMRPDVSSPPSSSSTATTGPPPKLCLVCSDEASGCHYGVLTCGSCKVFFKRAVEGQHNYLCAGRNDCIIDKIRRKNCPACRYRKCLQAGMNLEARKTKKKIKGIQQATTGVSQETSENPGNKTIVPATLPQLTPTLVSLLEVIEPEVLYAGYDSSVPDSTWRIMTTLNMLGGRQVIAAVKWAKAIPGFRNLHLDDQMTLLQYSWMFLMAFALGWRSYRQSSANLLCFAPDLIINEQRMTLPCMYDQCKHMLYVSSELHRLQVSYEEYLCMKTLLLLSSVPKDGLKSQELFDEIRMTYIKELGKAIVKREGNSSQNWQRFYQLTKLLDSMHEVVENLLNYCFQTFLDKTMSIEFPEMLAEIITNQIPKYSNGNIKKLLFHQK
Chain of Cytochrome P450 3A4 (Homo sapiens) (P08684 whole entry, looked up): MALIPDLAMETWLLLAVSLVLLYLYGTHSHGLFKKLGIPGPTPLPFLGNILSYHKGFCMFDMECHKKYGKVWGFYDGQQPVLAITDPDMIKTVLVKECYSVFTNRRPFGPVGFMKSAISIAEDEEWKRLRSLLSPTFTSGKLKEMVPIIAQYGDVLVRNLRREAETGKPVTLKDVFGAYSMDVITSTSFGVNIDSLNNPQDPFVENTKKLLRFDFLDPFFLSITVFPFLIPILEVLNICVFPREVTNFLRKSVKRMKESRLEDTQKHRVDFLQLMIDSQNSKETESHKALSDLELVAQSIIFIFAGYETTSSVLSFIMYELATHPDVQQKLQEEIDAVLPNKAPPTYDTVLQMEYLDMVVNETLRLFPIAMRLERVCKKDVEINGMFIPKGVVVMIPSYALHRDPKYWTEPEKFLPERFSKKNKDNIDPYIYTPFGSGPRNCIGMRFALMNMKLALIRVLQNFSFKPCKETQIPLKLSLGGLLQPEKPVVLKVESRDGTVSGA
Chain of Cytochrome P450 1A2 (Homo sapiens) (P05177 whole entry, looked up): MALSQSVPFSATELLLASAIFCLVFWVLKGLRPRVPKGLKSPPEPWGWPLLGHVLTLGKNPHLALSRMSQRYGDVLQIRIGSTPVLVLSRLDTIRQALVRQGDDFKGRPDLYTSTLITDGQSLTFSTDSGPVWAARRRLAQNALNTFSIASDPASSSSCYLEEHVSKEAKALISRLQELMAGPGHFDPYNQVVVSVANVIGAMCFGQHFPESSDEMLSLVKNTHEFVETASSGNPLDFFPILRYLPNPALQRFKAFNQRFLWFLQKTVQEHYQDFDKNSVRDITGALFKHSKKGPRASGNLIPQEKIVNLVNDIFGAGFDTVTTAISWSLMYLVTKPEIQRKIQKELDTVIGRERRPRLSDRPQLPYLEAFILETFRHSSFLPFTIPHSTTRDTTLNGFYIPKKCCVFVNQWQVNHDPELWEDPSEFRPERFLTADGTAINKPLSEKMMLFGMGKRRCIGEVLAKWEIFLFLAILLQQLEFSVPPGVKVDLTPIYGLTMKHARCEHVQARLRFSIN
Chain of Dual specificity protein kinase CLK4 (Homo sapiens) (Q9HAZ1 whole entry, looked up): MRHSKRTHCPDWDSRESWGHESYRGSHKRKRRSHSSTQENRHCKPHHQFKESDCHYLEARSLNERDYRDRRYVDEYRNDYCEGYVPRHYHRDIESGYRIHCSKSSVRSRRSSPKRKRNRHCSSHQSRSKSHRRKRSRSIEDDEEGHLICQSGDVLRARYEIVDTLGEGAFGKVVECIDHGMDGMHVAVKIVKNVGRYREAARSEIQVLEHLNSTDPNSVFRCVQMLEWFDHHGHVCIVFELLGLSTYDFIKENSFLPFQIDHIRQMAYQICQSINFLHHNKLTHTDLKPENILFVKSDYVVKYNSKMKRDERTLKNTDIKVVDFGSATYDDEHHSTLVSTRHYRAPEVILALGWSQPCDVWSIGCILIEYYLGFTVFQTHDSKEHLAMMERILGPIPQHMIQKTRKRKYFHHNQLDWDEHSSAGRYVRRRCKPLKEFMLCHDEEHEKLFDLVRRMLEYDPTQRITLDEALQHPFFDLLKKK
Chain of 3',5'-cyclic-AMP phosphodiesterase 4B (Homo sapiens) (Q07343 whole entry, looked up): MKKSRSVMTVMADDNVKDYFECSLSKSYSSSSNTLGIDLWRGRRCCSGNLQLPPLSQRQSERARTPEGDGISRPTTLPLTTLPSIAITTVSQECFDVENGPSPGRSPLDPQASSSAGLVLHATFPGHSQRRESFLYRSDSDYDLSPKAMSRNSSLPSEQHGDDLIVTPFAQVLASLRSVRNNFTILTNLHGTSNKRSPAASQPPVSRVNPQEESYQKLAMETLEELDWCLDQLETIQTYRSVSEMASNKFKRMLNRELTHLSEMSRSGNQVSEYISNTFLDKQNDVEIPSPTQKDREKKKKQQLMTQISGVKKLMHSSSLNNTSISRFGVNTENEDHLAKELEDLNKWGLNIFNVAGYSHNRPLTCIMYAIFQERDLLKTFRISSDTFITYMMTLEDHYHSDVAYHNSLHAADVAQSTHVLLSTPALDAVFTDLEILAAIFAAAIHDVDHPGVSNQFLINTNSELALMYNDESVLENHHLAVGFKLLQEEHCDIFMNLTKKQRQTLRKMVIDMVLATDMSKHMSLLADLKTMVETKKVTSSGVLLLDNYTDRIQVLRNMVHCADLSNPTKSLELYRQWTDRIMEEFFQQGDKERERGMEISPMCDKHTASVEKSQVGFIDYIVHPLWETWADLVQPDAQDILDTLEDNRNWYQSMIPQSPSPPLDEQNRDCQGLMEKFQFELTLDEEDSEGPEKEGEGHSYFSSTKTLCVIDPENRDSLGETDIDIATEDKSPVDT
Chain of Lysosomal acid glucosylceramidase (Homo sapiens) (P04062 whole entry, looked up): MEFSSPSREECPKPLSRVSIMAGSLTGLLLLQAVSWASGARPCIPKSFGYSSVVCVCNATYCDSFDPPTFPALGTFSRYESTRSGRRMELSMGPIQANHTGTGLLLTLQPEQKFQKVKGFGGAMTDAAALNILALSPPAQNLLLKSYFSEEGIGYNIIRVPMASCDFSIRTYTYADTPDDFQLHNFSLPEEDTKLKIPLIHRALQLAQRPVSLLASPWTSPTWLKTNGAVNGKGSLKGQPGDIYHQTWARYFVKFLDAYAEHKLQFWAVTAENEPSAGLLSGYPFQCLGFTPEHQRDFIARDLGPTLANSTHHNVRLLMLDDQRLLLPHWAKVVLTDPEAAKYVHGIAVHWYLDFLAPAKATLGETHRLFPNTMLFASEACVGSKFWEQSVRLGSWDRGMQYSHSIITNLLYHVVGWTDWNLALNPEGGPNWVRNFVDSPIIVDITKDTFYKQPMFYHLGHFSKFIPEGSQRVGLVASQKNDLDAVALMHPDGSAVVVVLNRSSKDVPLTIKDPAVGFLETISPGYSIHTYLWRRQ
Chain of Ubiquitin carboxyl-terminal hydrolase 1 (Homo sapiens) (O94782 whole entry, looked up): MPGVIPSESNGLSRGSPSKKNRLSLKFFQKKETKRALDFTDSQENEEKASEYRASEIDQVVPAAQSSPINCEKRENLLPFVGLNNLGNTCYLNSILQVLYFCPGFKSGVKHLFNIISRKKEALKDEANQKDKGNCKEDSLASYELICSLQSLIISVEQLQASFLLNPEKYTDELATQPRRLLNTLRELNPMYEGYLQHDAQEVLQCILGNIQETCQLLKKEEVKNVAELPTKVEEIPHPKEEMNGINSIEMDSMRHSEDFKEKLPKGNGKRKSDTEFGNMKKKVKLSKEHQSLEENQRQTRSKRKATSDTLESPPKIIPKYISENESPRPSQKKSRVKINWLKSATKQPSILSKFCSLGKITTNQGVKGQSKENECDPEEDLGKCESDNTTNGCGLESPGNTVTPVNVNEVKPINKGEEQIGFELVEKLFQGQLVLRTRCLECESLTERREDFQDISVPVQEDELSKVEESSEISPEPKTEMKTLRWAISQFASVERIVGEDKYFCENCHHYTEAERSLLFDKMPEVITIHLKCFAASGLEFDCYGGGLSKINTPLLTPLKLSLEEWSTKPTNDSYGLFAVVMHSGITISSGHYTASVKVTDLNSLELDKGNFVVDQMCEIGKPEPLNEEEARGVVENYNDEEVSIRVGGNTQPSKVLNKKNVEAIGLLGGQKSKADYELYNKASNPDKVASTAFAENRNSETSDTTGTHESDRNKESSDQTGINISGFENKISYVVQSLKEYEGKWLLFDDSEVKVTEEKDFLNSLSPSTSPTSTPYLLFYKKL

O=c1c(-c2cc(F)cc(F)c2)nc2cnc(N3CCOCC3)nc2n1C[C@H]1CCCO1
8.91%: max response [10, 17]
active: Potency [3] 2.51 µM
13.4%: max response [10, 18]
inactive: Potency [1] > 11.4 µM | activity change, negative = inhibition [2] 10.4% | activity change, negative = inhibition [4] -16% | activity, negative = inhibition [5] 0.32% | Potency [6] > 9.22 µM | Potency [7] > 46 µM | outcome [8] | Potency [9] | activity change, negative = inhibition [10] 5.53% | Potency [11] | Potency [12] | Potency [13] | Potency [14] | Potency [15]

CN(Cc1ccco1)c1ncncc1-c1ccoc1
22.8%: max response [10, 17]
28.4%: max response [10, 18]
inactive: Potency [1] > 11.4 µM | activity change, negative = inhibition [2] -12.2% | activity change, negative = inhibition [4] -18.1% | activity, negative = inhibition [5] -2% | Potency [7] > 46 µM | outcome [8] | Potency [9] | Potency [16] | activity change, negative = inhibition [10] 6.13% | Potency [11] | Potency [12] | Potency [13] | Potency [14] | Potency [15]
active: Potency [3] 15.8 µM

COc1ccc(CNc2ccnc(-c3ccc4c(c3)OCO4)n2)c(OC)c1
active: Potency [3] 1.26 µM
17.1%: max response [10, 18]
13.5%: max response [10, 17]
inactive: Potency [1] > 11.4 µM | activity change, negative = inhibition [2] -15% | activity change, negative = inhibition [4] -5.96% | activity, negative = inhibition [5] -2.09% | Potency [6] > 46 µM | Potency [7] > 46 µM | outcome [8] | Potency [16] | activity change, negative = inhibition [10] 4.67% | Potency [11] | Potency [12] | Potency [13] | Potency [15]

CN(C)Cc1ccccc1-c1nc(NCc2cccs2)c2ccccc2n1
active: Potency [3] 1 µM
15.9%: max response [10, 18]
16.9%: max response [10, 17]
inactive: Potency [1] > 11.4 µM | activity change, negative = inhibition [2] 25.7% | activity change, negative = inhibition [4] -24.9% | activity, negative = inhibition [5] 15.6% | Potency [7] > 46 µM | outcome [8] | Potency [16] | activity change, negative = inhibition [10] -0.128% | Potency [11] | Potency [12] | Potency [13] | Potency [14] | Potency [15]

N#CCCn1c(=O)c(-c2cccc(C#N)c2)nc2cnc(N3CCOCC3)nc21
inactive: Potency [1] > 11.4 µM | activity change, negative = inhibition [2] 2.97% | activity change, negative = inhibition [4] 6.22% | activity, negative = inhibition [5] 11.4% | Potency [6] > 9.22 µM | Potency [7] > 46 µM | outcome [8] | Potency [9] | Potency [16] | activity change, negative = inhibition [10] -2% | Potency [11] | Potency [12] | Potency [13] | Potency [14] | Potency [15]
13.8%: max response [10, 17]
active: Potency [3] 15.8 µM
7.79%: max response [10, 18]

CNc1ccnc(-c2ccccc2OC)n1
26.2%: max response [10, 18]
21.3%: max response [10, 17]
inactive: Potency [1] > 11.4 µM | activity change, negative = inhibition [2] 4.71% | activity change, negative = inhibition [4] 8.86% | activity, negative = inhibition [5] 16.8% | Potency [6] > 46 µM | Potency [7] > 46 µM | outcome [8] | Potency [9] | Potency [16] | activity change, negative = inhibition [10] 6.44% | Potency [11] | Potency [12] | Potency [13] | Potency [15]
active: Potency [3] 5.01 µM
